Laboratory results as given in PubChem BioAssay (NCI).
The panel holds about 83,000 compounds, 20% with a hit somewhere; the sample as a whole holds those more often.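 The endpoint reported here, percent growth, reads 100 for growth as untreated, 0 for no net growth and -100 for all cells dead.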 Values without a mark were called inactive. Active and inactive are the calls of the source. Rule for the calls: active = growth percent below 10; inactive = the rest.

test system: HL-60(TB) leukemia; test: NCI-60 one-dose screen, 48 h (100 = growth as untreated, 0 = no growth, -100 = all killed); details: 10 µM unless noted

SMILES	growth
CC1CC(C)(C)OB(OC(C)CC(C)(C)OB2OC(C)CC(C)(C)O2)O1 (stereo not given)	103%
[2H]c1nc(=Nc2cc(NC(=O)C=C)c(N(C)CCN(C)C)cc2OC)[nH]c(-c2cn(C([2H])([2H])[2H])c3ccccc23)c1[2H]	-37.8% (active)
N#C/C(=C\c1ccc(-c2cc(C(F)(F)F)ccc2Cl)o1)c1nc(-c2ccco2)cs1	89.2%
Cc1nn(-c2nc3ccccc3[nH]2)c2c1C(c1ccc(O)cc1)CC(=O)N2 (stereo not given)	82.1%
Nc1ncnc2c1N=C(c1ccc3c(c1)OCO3)CC(c1ccc([N+](=O)[O-])cc1)N2 (stereo not given)	88.7%
CCOC(=O)NNC(=S)Nc1ccccc1	106%
COc1cc(/C=N/Nc2ccc(Br)cc2)cc(OC)c1OC	33%
N=c1ccn2c(n1)O[C@@H]1[C@@H](O)[C@H](CO)O[C@@H]12	84%
O=C(CNc1ccc(Cl)cc1)Nc1ccc(-c2nc3ccccc3s2)cc1	71%
COc1ccc(/C=C/C(=O)c2ccc(Nc3nc(NCCO)nc(Nc4ccc(Cl)cc4)n3)cc2)cc1	94%
C=C(C)[C@@H]1C[C@H](O)Cc2cc(F)ccc2N1	-20.3% (active)
N#C/C(=C\c1ccc([N+](=O)[O-])s1)c1nc2cc(Br)ccc2s1	17.7%
O=C1c2cc3c(cc2-c2c1c1ccc(F)cc1c(=O)n2C[C@H](O)[C@H](O)[C@H](O)CO)OCO3	-14.8% (active)
CCOC(=O)C1C(C(=O)OCC)C2C(=O)C3C(C(=O)OCC)C(C(=O)OCC)C3C(=O)C12 (stereo not given)	96.7%
CC/C(=C(/c1ccc(Cl)cc1)c1ccc(OCCN2CCCC2)cc1)c1ccccc1	17.4%
Cc1cc(NS(=O)(=O)c2ccc(-c3cnc(C4CC4)o3)cc2)ccc1Cl	0.815% (active)
COCCOCCOCCOCCOc1ccc2c(c1)C(=O)c1nc3ncccc3c(=O)n1-2	-64.6% (active)
O=C(NCCN1CCOCC1)OCc1ccc2c(Cl)cc(Cl)c(O)c2n1	73.1%
COc1cc(C2CC(C3C(=O)N(C)C(=O)N(C)C3=O)=NN2C=O)cc(OC)c1OC (stereo not given)	104%
COc1cc(/C=C2\COc3ccc(O)c(O)c3C2=O)cc(OC)c1	-29.8% (active)

SMILES	growth
CC(C)(C)c1ccc(N2CSC(=S)N(c3ccc(C(C)(C)C)cc3)C2)cc1	92.7%
CN1CCN(Cc2ccc(NC(=O)c3cncc(C#Cc4c(N)ncc5ccccc45)c3)cc2C(F)(F)F)CC1	-53.2% (active)
COc1ccc(-c2cnc3ccccc3n2)cc1	97%
COc1ccc(Cc2cnc(N)nc2N)cc1OC	95.2%
Cn1c2ccccc2c2c3c(c4c5ccccc5n(CCCCCC#N)c4c21)C(=O)N(O)C3=O	-22.3% (active)
O=C(CI)Nc1ccc(O)c2ccccc12	-11.9% (active)
CNC(=O)c1cc(-n2ccc3cc(NC(=O)c4ccc(N5CCOCC5)c(C(F)(F)F)c4)ccc32)ccn1	66.3%
Nc1cccc(-c2nc3sccn3c2-c2ccnc(NCCCNS(=O)(=O)c3ccc(C(F)(F)F)cc3)n2)c1	-18.5% (active)
O=C1/C(=C/c2ccc([N+](=O)[O-])s2)Oc2ccc(Br)cc21	-22.3% (active)
CC(C)(C)N1CC(OC(N)=O)C1	110%
Cc1ccc2c(c1)c(-c1nc(-c3c[nH]c4ncccc34)cs1)cn2C	84.1%
COc1cc(Cl)cc(-c2nn(C(=O)NS(=O)(=O)c3ccc(Cl)cc3)cc2-c2ccncc2)c1	94.8%
C=CCSC(CC)(CC)C(=O)NC	89.3%
NC(CSC(c1ccccc1)(c1ccccc1)c1ccccc1)C(=O)O (stereo not given)	-0.908% (active)
C/C(=N/Nc1nc2ccccc2n1C)c1ccccn1	-19% (active)
N#Cc1ccc(-n2nnc3ccccc32)cc1C#N	108%
C#C[C@]1(O)CC[C@H]2[C@@H]3CC=C4c5sc(Nc6ccccc6)nc5CC[C@]4(C)[C@H]3CC[C@@]21C	7.59% (active)
NC(=O)c1cc(I)ccc1NC(=O)COc1ccc(Cl)cc1Cl	76.9%
S=C(NCc1ccccc1)N1CCC(CCCC2CCN(C(=S)NCc3ccccc3)CC2)CC1	89.7%
CS(=O)(=O)c1ccc(-c2nc3ccccc3n2CC(=O)N/N=C/c2ccccc2)cc1	141%
